Assay outcomes deposited in PubChem by National Center for Advancing Translational Sciences (NCATS).
hNpr1 antagonist: blocks ANP-stimulated signaling of human Npr1 receptor. P16066. HEK293 hNpr1 GloSensor cGMP, ANP-stimulated luminescence. Potency, µM (titrated, usually from 46.3 µM), inactives show top-dose activity change, negative = inhibition, usual class: inhibitors. 76,000 compounds, 1.6% hits. AID 1347048; calls by dose curve; further: nearly all actives have a fitted effect of over 60% in size
Target sequence (P16066 whole entry, looked up): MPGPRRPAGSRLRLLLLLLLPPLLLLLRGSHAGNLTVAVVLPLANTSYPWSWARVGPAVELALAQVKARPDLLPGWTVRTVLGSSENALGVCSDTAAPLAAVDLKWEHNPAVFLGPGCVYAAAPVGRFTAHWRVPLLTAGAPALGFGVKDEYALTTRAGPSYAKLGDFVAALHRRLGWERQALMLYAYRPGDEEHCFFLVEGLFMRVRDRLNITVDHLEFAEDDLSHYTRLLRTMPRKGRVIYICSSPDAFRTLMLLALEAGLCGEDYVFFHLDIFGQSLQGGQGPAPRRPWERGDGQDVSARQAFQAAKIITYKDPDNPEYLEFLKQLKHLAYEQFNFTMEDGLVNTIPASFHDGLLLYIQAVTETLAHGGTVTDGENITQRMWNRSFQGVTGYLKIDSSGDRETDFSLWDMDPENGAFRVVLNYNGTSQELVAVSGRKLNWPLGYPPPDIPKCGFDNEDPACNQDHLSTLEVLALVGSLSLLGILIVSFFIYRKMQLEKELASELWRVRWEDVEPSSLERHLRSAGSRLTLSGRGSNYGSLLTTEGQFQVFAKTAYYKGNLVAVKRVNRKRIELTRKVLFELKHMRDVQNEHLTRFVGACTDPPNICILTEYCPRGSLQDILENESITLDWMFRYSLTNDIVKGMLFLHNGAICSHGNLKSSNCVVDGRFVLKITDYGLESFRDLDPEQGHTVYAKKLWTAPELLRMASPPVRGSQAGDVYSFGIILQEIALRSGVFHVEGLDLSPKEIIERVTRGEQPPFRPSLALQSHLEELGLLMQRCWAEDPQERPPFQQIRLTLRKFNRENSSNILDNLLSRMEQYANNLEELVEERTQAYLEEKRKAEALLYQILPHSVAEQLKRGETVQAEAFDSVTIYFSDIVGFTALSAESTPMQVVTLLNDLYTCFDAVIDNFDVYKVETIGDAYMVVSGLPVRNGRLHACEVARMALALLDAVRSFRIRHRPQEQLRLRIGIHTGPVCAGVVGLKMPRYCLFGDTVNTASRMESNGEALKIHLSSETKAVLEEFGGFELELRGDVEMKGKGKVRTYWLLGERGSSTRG
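HEK293 cells stably expressing human Npr1 and cGMP GloSensor pGS-40F, loaded 2 h with 2% GloSensor reagent, given compound 30 min at room temperature. Luminescence read before and 20 min after 0.1 nM hNppA.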
HEK cytotox: HEK 293 cell cytotoxicity. HEK 293 viability, ATP luminescence (CellTiter-Glo), 48-72 h. Potency, µM (titrated, usually from 115 µM), without a hit: at the top dose activity change, negative = cytotoxicity, usual class: inhibitors. 94,000 compounds, 6.6% hits. AID 1345083; further: nearly all actives have a fitted effect of over 60% in size
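CellTiter-Glo luminescence (cellular ATP) was read after 48 or 72 hr of compound exposure at 37 degree Celsius. Cells were HEK 293 plated at 250 cells/well.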
GPT2 inhibitor: inhibitors of human GPT2 alanine aminotransferase | Q8TD30 | Recombinant GPT2, coupled pyruvate oxidase/HRP Amplex Red fluorescence | Potency, µM (top dose mostly 57.7 µM), inactives show top-dose activity change, negative = inhibition, usual class: inhibitors | 100,000 compounds, 0.25% hits | AID 1671188; further: nearly all actives have a fitted effect of over 60% in size
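Recombinant GPT2 (10ng/uL) with 250uM a-KG and 2mM L-alanine, 30 min at room temperature, in HEPES pH 7.5 buffer. Pyruvate detected by pyruvate oxidase/HRP/Amplex Red fluorescence after 30 min in the dark; AOA (50uM) as positive control.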
Luciferase inh: blocks purified firefly luciferase enzyme activity; P08659; purified P. pyralis luciferase, luminescence, biochemical; Potency, µM (series often up to 115 µM), actives largely listed as inhibitors; 76,000 compounds, 2.5% hits; AID 1347043; further: nearly all actives have a fitted effect of over 65% in size
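Biochemical qHTS: compound (6-point titration) added to 10uM D-luciferin plus 10uM ATP in Tris acetate pH 7.5 buffer with Mg, Tween-20 and BSA, then purified enzyme at 10nM; light output imaged.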
3T3 cytotox: NIH 3T3 cell cytotoxicity; NIH 3T3 viability, CellTiter-Glo ATP luminescence, 48-72 h; Potency, µM (series often up to 96.7 µM), inactives show top-dose activity change, negative = cytotoxicity, most hits filed as inhibitors; 94,000 compounds, 4.3% hits; further: nearly all actives have a fitted effect of over 55% in size
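NIH 3T3 cells at 400 cells/well received 23 nL of compound by pintool and were incubated 48 or 72 h at 37 °C. Viability was read as ATP-coupled CellTiter-Glo luminescence.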
Starred values were filed as active, the others as inactive; i = inactive; ? = inconclusive; nt = no result given; [ ] = remark or other dose. The list is not random: actives were taken first. Their share in the collection is about 10%. Unless noted, the call rests on the fitted dose curve; in most records, active means well fitted curve in the direction sought with a large enough effect; inconclusive means small, poorly fitted or top-dose-only effect, or another doubt; inactive means no such curve, though single readings can be large; an effect the other way counts as inactive or inconclusive. On the % scale 0 is the no-effect control and ±100 the full control effect; potency means the concentration at half of the fitted maximal effect.

SMILES | hNpr1 antagonist | HEK cytotox | GPT2 inhibitor | Luciferase inh | 3T3 cytotox
COc1ccccc1-c1cccc(C(=O)N2CCC[C@H]2C(=O)NCc2ccccc2)c1 | nt | ? | i | nt | -32%
COc1ccc(CNC(=O)C2CCCN(Cc3cccc(-c4cccc(C)c4)c3)C2)cc1 (configuration not stated) | nt | ? | -6% | nt | 28µM*
Cc1ccc([S+](=O)([O-])NC2CCN(c3ccc4nnc(-c5ccccc5)n4n3)CC2)cc1 | nt | 40µM* | nt | nt | ?
CN1C(=O)C2(CCN(Cc3cccc4ccccc34)C2)c2ccccc21 (configuration not stated) | -6%[70.6 µM] | 28µM* | i | i | ?
COc1ccccc1CNC(=O)c1nnn2cc(C)[nH]c(=O)c12 | 0% | 1% | ? | i | -6%
COc1ccc(NC(=O)C2CN(S(=O)(=O)C3CC3)CC23CCCCC3)cc1 (configuration not stated) | -17% | -17% | i | i | -30%
COc1ccc(CCN2CCC(CN(C)Cc3ccc(C#CCCO)cc3)CC2)cc1 | -15% | ? | i | i | ?
COc1cccc(CN2CC[C@H](c3nc4ccccc4[nH]3)C2)c1 | 3%[70.6 µM] | ? | -2%[88.5 µM] | i | -18%[138 µM]
COc1cccc(C(=O)N2CCC3(CC2)CCC(O)(CN(C)C)CC3)c1 | nt | 2% | i | nt | -11%
C[C@H]1CCCN1C(=O)c1nnc(COc2ccc(Cl)cc2)n1-c1ccccc1 | -15%[70.6 µM] | 79µM* | -5%[88.5 µM] | i | 3.2µM*
Cc1nn(-c2ccccc2)c2c1C(C(C)C)N(C1CCN(C(=O)Cc3cccc(Cl)c3)C1)C2=O (configuration not stated) | nt | 45µM* | nt | nt | 35µM*
O=C(NC1CCN(c2cc(-c3ccccc3)[nH]n2)C1)c1ccc(Br)cc1 (configuration not stated) | 3% | -26% | i | i | -11%
Cc1ccsc1C(=O)N1CCC(n2cc(-c3nc(-c4ccccc4)no3)nn2)CC1 | ? | 40µM* | i | i | -28%
CCOCCNc1ncnc2c1CN(c1cccc(C)c1)C(=O)CN2C | nt | -21% | ? | nt | -25%
CC(=O)Oc1c(-c2ccc(NC(=O)c3ccco3)cc2)c(C2CC2)nn1-c1cccc(C)c1 | -4% | ? | ? | i | ?
COc1ccc(-c2[nH]nc3ncc(-c4cccnc4OC)nc23)c(C)c1 | -2%[70.6 µM] | 100µM* | -1%[88.5 µM] | i | ?
O=C(NCc1ccccc1F)C1CCN(C(=O)c2ccc(-c3cncnc3)cc2)CC1 | nt | ? | i | nt | ?
COc1ccc(C(=O)Nc2cnc(-c3ccc(Cl)cc3)nc2)cc1 | -27% | ? | i | ? | i
Cc1ccc2nc([C@H]3CCN(Cc4ccc(S(C)(=O)=O)cc4)C3)[nH]c2c1 | -17%[70.6 µM] | 79µM* | 5%[88.5 µM] | i | -26%[174 µM]
Fc1ccc(CNC[C@H]2Cn3c(-c4ccc(Cl)cc4)cnc3CO2)cc1 | ? | 79µM* | -2%[88.5 µM] | i | ?
Cc1ccsc1C(=O)N1CCOc2ccc(CN3CCc4ccccc4C3)cc2C1 | -29% | 35µM* | i | i | ?
CCOCCOC1CCN(C(=O)c2nn(C)c3ccccc23)CC1 | 1% | 1% | 1% | i | 5%
COc1ccc(-n2cc(CN3CCC(O)CC3)c(-c3cccc(F)c3)n2)cc1 | -1% | ? | -24% | 40µM* | 79µM*
COC(=O)[C@@H]1Cc2nc[nH]c2CN1C1CCOCC1 | 6%[70.6 µM] | -11%[230 µM] | i | i | -8%[230 µM]
CNC(=O)CCn1ncc2cc(OC3CCc4cccc(-c5cccnc5)c43)ccc21 (configuration not stated) | -16%[70.6 µM] | 100µM* | ? | i | ?
SMILES | hNpr1 antagonist | HEK cytotox | GPT2 inhibitor | Luciferase inh | 3T3 cytotox
COc1ccc([C@H]2C[C@@H](O)[C@@H](O)[C@@H]2NCc2cn(C)c3ccccc23)cc1 | -24%[70.6 µM] | ? | -6%[88.5 µM] | i | 89µM*
CC(C)(N)C(=O)N1CCCC(N2CCN(c3cccc(Cl)c3)CC2)C1 (configuration not stated) | 3% | ? | i | i | ?
O=C(NC1CCCN(c2ccc3nnc(C4CC4)n3n2)C1)C1CC1 (configuration not stated) | nt | -5% | nt | nt | 1%
CC(C)CCN1CCOc2cc(C(=O)NCc3cccs3)ccc2C1 | -5%[70.6 µM] | ? | ? | i | ?
Cc1ccc(-c2cc3c(=O)n(CCNC(=O)c4ccc(N(C)C)cc4)ccn3n2)cc1C | 1% | -3% | -8% | i | i
CCN1c2cc(C(=O)NCCC3=CCCCC3)ccc2C(=O)N2CCCCC21 (configuration not stated) | -10% | 45µM* | i | i | ?
N#Cc1ccc(CNC(=O)[C@@H]2Cc3nc[nH]c3CN2CC2CCCCC2)cc1 | 2%[70.6 µM] | ? | -8%[88.5 µM] | i | -24%[174 µM]
Cn1ncc2c(C(=O)C3CCN(Cc4ccccc4)CC3)cc(-c3ccccc3C(F)(F)F)nc21 | nt | 20µM* | nt | nt | 32µM*
COc1ccc(-c2cnc3n[nH]c(-c4ccccc4C)c3n2)cn1 | -9%[70.6 µM] | 32µM* | i | i | ?
NC1CCN(C(=O)C2CCCN(c3nc(-c4ccccc4)nc4c3CCC4)C2)CC1 (configuration not stated) | 8% | ? | i[11.5 µM] | i | 28µM*
c1ccc(CCc2noc(-c3ccc(N4CCCOCC4)nc3)n2)cc1 | ? | ? | ? | 32µM* | ?
O=C(NCc1cccc(C(F)(F)F)c1)c1nc2sccn2c1-c1ccc(F)cc1 | nt | ? | -12%[88.5 µM] | nt | ?
CC#CCn1cc2c3c(cccc31)[C@H](CC(C)C)N[C@H](C(=O)NCc1ccccc1)C2 | -21%[70.6 µM] | 63µM* | ? | i | ?
O=C(C1CCCC1)N1CCCC(C(=O)N2CCC(c3nc4ncccc4[nH]3)C2)C1 (configuration not stated) | nt | -1% | ? | nt | -26%
O=C(NCCN1CCOCC1)c1ccc(-c2ccc(N3CCCCCC3)nc2)cc1 | -24% | 35µM* | i | ? | 35µM*
CSc1ccc(-c2cccc(CN3CCC(N[S+](=O)([O-])c4ccc(C)cc4)CC3)c2)cc1 | nt | 20µM* | nt | nt | 14µM*
COc1ccc(-c2cccc(C(=O)N3CCC(NC(C)=O)CC3)c2)nn1 | nt | 0% | nt | nt | -5%
O=S(=O)(NCCc1noc(-c2ccccc2)n1)c1ccc(Cl)cc1 | ? | 40µM* | -14% | i | 28µM*
